# Bioassay records (PubChem)
# D3 antag – blocks the human D3 dopamine receptor | max response, negative = inhibition, % | D3R cells, DiscoveRx beta-arrestin luminescence, antagonist mode; active compounds read low | P35462 | 360,000 compounds, 2.5% hits; in the data active = max response below about -50%; inconclusive = no clear call, values can overlap the other calls; also: % is scaled to controls: 0 for no effect and ±100 for the full control effect
#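 Cells plated overnight at 1500 cells/well, then exposed to library compounds with dopamine controls for 90 minutes at 37 degrees C. DiscoveRx reagent added for 30–60 minutes at room temperature; luminescence read, quantitative HTS format.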
# Giardia killer – Giardia lamblia killing; Giardia lamblia trophozoite viability; activity change, % at 7.66 µM, hits read low; 340,000 compounds, 0.15% hits; AID 540267; in the data active = activity change below about -80%; inconclusive = between about -30% and that limit;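 also: parasites exposed to compound for two days anaerobically before the ATP read; % is scaled to controls: 0 for no effect and ±100 for the full control effect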
#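 Giardia lamblia trophozoites (100 cells/well) were incubated with compounds for 48 h at 37 deg C under anaerobic conditions. Viability was read as ATP content by one-step luminescence after 15-30 min at room temperature.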
# DRD3 agonist – D3 dopamine receptor (human) agonism; P35462; D3R DiscoveRx beta-arrestin cells, luminescence, 90 min; max activation, %; 410,000 compounds, 0.58% hits; AID 652048; in the data active = max activation above about 30%; also: 0% is about no effect
#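 Cells at 1500/well, incubated overnight, then treated with pinned compounds (dopamine as control) for 90 min at 37 degrees C. DiscoveRx reagent added for 30 - 60 minutes at room temperature; luminescence read.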
# B2AR arrestin – beta2AR (human) beta-arrestin recruitment activity. 330,000 compounds, 0.02% hits. P07550. AID 492947. Potency, µM (doses to about 46.1 µM), inactives show at the highest dose activation, actives largely listed as activators. beta-arrestin recruitment to beta2AR, cell-based reporter; active = well fitted activation curve with a large enough effect; inconclusive = small, poorly fitted or top-dose-only effect;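 also: potency is read from the fitted curve at half-maximal effect; 0% = DMSO controls and full agonism = EC100 isoproterenol or metaproterenol; nearly all actives have a fitted effect of over 65% in size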
# Target sequence (P07550 whole entry, looked up): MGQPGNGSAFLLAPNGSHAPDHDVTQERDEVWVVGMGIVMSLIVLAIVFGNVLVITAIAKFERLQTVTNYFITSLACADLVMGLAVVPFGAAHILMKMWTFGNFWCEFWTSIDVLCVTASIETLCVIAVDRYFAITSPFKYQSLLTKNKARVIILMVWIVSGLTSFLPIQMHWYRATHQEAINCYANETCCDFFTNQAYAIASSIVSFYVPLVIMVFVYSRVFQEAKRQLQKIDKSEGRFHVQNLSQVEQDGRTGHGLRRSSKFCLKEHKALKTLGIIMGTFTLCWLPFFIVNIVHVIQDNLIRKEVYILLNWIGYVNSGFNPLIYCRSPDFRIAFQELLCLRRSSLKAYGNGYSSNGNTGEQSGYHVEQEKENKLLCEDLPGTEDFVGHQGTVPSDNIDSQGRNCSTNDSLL
# * = called active by the depositor; ? = inconclusive; . = no result shown; ! = not confirmed by another sample. An excerpt weighted towards active compounds, which were near 2.8% of everything screened.
SMILES,D3 antag,Giardia killer,DRD3 agonist,B2AR arrestin
COc1cccc(CN2C(=O)c3ccccc3Sc3ccc(C(=O)N(C)Cc4ccccc4)cc32)c1,.,.,6,.
O=C(NCc1ccccn1)C1CCCN(S(=O)(=O)c2cc(Cl)ccc2Cl)C1 (stereo unspecified),-21,-83*,-19,.
NC(=O)C1(N2CCCCC2)CCN(Cc2ccc(F)cc2)CC1,-88*,10,-28,-1%
CCCOc1ccc(-c2nnn(CC(=O)c3ccc4c(c3)OCCO4)n2)cc1,15,-10,29,0%
CC(C)C[C@H]1COCCS(=O)(=O)N1Cc1ccccc1F,-4,5,42*,.
Cn1c(=O)n(C)c2cc(N3CCOCC3)c(NC(=O)c3ccc(C(C)(C)C)cc3)cc21,.,.,-9,.
CCOC(=O)C1=C(CSc2nc3ccccc3s2)NC(=O)NC1c1ccc(OC)cc1 (stereo unspecified),7,1,23,0%
COc1cc(C2NCCc3c2[nH]c2ccccc32)ccc1OC(C)C (stereo unspecified),.,.,.,-1%
CCOC(=O)c1ccc(N=c2sc(C(=O)OC)cc(=O)n2-c2ccc(C(=O)OCC)cc2)cc1,-6,-13,-7,-1%
O=C(Cn1ccc2cc(S(=O)(=O)N3CCCCCC3)ccc21)NCCc1ccc(Cl)cc1,.,.,-14,.
Cc1cc(=O)oc2cc(OCCSCCN3CCCC3)ccc12,-3,-1,-19,-1%
O=[N+]([O-])c1cccnc1N1CCN(Cc2ccc3c(c2)OCO3)CC1,0,-9,18,0%
COC(=O)Cn1c(CCS(=O)(=O)c2ccc(C)cc2)nc2ccccc21,-101*,-10,0,0%
CNCc1ccccc1OCC(=O)Nc1ccccc1,-52*,7,-20,0%
COc1ccc(S(=O)(=O)N(C)c2ccc(C(=O)N3CCOCC3)cc2)cc1,0,4,5,0%
CCOC(=O)CN(C(=O)CSc1nnc2c(n1)[nH]c1ccccc12)c1ccccc1,-73*,-13,1,0%
CC1(C)CC(=O)C2=C(C1)NC(SCC(=O)Nc1ccccc1)=C(C#N)C2c1ccco1 (stereo unspecified),18,2,3,0%
Cc1ccc(C)c(N2CCN(C(=O)CCn3c(=O)[nH]c4ccccc4c3=O)CC2)c1,.,.,-16,.
CCOC(=O)CC(NC(=O)c1cc2cc(Cl)ccc2oc1=O)c1ccc(C)cc1 (stereo unspecified),.,.,9,.
C=CCSc1nc2ccccc2n1C(=O)/C=C/c1ccc(OC)c(OC)c1,-10,3,-17,0%
CCc1cccc(OCCCCNCCCOC)c1,-79*,-23,-39,2%
O=C(CCN1CCC(c2ccccc2)C1)c1cccs1 (stereo unspecified),-66*,-10,-25,0%
COc1ccc(-c2onc(C)c2C)cc1S(=O)(=O)N(C)Cc1ccccc1,.,.,2,.
COc1ccc(-c2noc(CCC(=O)N3CCN(c4ccccc4C(F)(F)F)CC3)n2)cc1,117,-3,31*,0%
COc1ccc(/C=N/Nc2nc(Nc3ccccc3)nc(N3CCCC3)n2)cc1,1,-21,3,7%
SMILES,D3 antag,Giardia killer,DRD3 agonist,B2AR arrestin
COc1cccc(OCC(O)CN2CCC(C)CC2)c1 (stereo unspecified),11,0,-31,0%
O=C(Nc1ccccc1)NC1CCN(Cc2ccccc2)CC1,.,3,.,0%
COc1ccc(CNC(=O)CN2C(=O)c3ccc([N+](=O)[O-])cc3C2=O)cc1,-3,-11,31*,0%
COc1ccc(NC(=O)CCCC(=O)O)cc1Cl,-50*,20,7,0%
O=C(Cc1ccccc1)Nc1nnc(-c2ccco2)s1,-19,10,-4,0%
Cc1cc(-c2ccc(F)cc2)nc2cc(C(N)=O)nn12,-76*,-16,-16,-1%
CCOc1ccc(NC(=O)N2CCC(N3CCCCC3)CC2)cc1,.,.,-5,.
COc1ccc(C)cc1S(=O)(=O)N1CCCC(C(=O)NCc2ccccn2)C1 (stereo unspecified),-8,10,1,-1%
Cc1sc2ncnc(OCC(=O)NCc3cccs3)c2c1C,-83*,-17,7,0%
C=CC[C@@H](CC(=O)N[C@@H](CO)Cc1ccccc1)C(=O)NC[C@H](OC(=O)[C@@H](CC=C)Cc1ccc(F)cc1)c1ccccc1,43,13,53*,0%
COc1ccc(CCNC(=O)c2ccc(CN3CCC(Cc4ccccc4)CC3)cc2)cc1,-17,18,-9,1%
NNC(=O)c1ccccc1CO,24,8,34*,.
O=[N+]([O-])c1cccnc1S(=O)(=O)c1ccccc1,-74*,-1,-9,0%
O=C(C1CC(=O)N(c2ccccc2)C1)N1CCN(c2ccc(F)cc2)CC1 (stereo unspecified),-69*,-6,-14,-1%
COc1ccc(CNC(=O)Cn2ncn3nc(-c4cccs4)cc3c2=O)cc1,.,.,6,.
c1ccc(C[C@H]2CNCCN2CCc2cccc3ccccc23)cc1,1,-1,-10,0%
Cc1noc(C)c1S(=O)(=O)Nc1ccc(C(=O)Nc2ccc(C(C)C)cc2)cc1,.,.,-3,.
O=C(c1ccco1)c1n[nH]nc1-c1ccccc1,-70*,-6,-2,0%
Brc1cccc(OCCCNC2CCCC2)c1,-91*,-1,-15,0%
O=S(=O)(c1ccccc1Cl)N1CCN(c2nc(-c3cccs3)nc3ccccc23)CC1,.,-5,.,.
O=C(NN1CCCC1)NS(=O)(=O)c1ccc(Cl)cc1,.,.,2,.
CC(CNC(=O)Cn1c(-c2cccs2)cc2ccccc21)c1ccccc1 (stereo unspecified),.,.,7,.
CCCOC(=O)c1c(-c2ccc(OC)cc2)oc2ccc(-c3ccc(OC)nc3)cc12,91,9,30,-1%
Cc1ccc(NC(=O)Cn2c(=O)c3ccc(Cl)cc3n3nncc23)cc1,.,.,9,.
CC1CCN(CCC(=O)N2CCCc3c2c(=O)oc2ccc(O)cc32)CC1,-63*,2,-8,1%
SMILES,D3 antag,Giardia killer,DRD3 agonist,B2AR arrestin
CCOc1ccc(NS(=O)(=O)c2c(C)nc3sc(CC)nn3c2=O)cc1,-53*,19,0,0%
CCCCN(CCCC)c1ccc(C(=O)c2ccccc2C(=O)O)c(O)c1,-81*,9,-9,0%
CCCCN(CC)CCCNC(=O)c1c(C)oc2ncnc(N3CCOCC3)c12,.,.,60*,.
CC(C)c1ccc(NC(=O)CSc2nc3ccccc3nc2Cc2ccccc2)cc1,.,.,-7,.
Nc1nc(=O)n(C2OC(CO)C(O)C2O)cc1F (stereo unspecified),-78*,.,-17,.
CCOC(=O)C1Cc2ccccc2CN1 (stereo unspecified),-66*,11,-17,0%
CSc1ccccc1N=CC1=C(O)CC(C)(C)CC1=O,?,-15,-2,0%
COc1cccc(CC(=O)Nc2ccc3c(c2)c(=O)n(C)n3-c2ccc(C(C)(C)C)cc2)c1,-58*,.,-8,.
CCCCN(C)C(=O)C1CCN(C/C(C)=C/c2ccccc2)CC1,-65*,5,1,0%
COCCNC(=O)c1c(CSc2ccccc2)noc1C(=O)NCc1ccccc1,10,4,6,0%
